In PubChem BioAssay AID1159580 (chemical genetic matrix, 2015):
The campaign covered roughly 5,500 compounds. About 2,000 (36%) were called active. Inconclusive results (about 18%) are left out. Cut-off read from the data, not from the text of the source: active = normalized growth mostly below about 0.91 (no sharp cut-off); inconclusive = no clear call, values can overlap the other calls; inactive = mostly above about 0.92. Some of the results follow.

Test: chemical genetic growth profiling, strain panel (AID 1159580);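 note: tested at 20 µM; growth read once vehicle control cultures reached saturation at 30 °C; 1 = growth at the plate median or of vehicle wells; lower values mean less growth of the strain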
Details: growth OD

Measured: normalized growth

CN(C)CCN(Cc1ccccc1)c1ccccn1
inactive: S. cerevisiae deletion strains, locus YJR075W, strain HOC1, active compounds read low 1.01 | S. cerevisiae deletion strains, locus YKL009W, strain mrt4, active compounds read low 0.993 | S. cerevisiae deletion strains, locus YKL068W, active compounds read low 0.969 | S. cerevisiae deletion strains, locus YKL085W, strain MDH1 (second series), active compounds read low 0.978 | S. cerevisiae deletion strains, locus YKL085W, strain MDH1, active compounds read low 0.978 | S. cerevisiae deletion strains, locus YKL160W, strain elf1, active compounds read low 1.03 | S. cerevisiae deletion strains, locus YKL190W, strain CNB1, active compounds read low 0.983 | S. cerevisiae deletion strains, locus YKR001C, strain vps1, active compounds read low 0.994 | S. cerevisiae deletion strains, locus YKR026C, strain gcn3, active compounds read low 1 | S. cerevisiae deletion strains, locus YKR091W, strain srl3, active compounds read low 1.01 | S. cerevisiae deletion strains, locus YLL001W, strain dnm1, active compounds read low 1.04 | S. cerevisiae deletion strains, locus YLL026W, active compounds read low 1.02 | S. cerevisiae deletion strains, locus YLL041C, strain sdh2, active compounds read low 1.01 | S. cerevisiae deletion strains, locus YLR027C, strain aat2, active compounds read low 1.01 | S. cerevisiae deletion strains, locus YLR039C, strain RIC1, active compounds read low 0.966 | S. cerevisiae deletion strains, locus YLR058C, strain SHM2, active compounds read low 0.999 | S. cerevisiae deletion strains, locus YLR102C, strain apc9, active compounds read low 0.986 | S. cerevisiae deletion strains, locus YLR113W, strain HOG1, active compounds read low 0.909 | S. cerevisiae deletion strains, locus YLR221C, strain rsa3, active compounds read low 0.988 | S. cerevisiae deletion strains, locus YLR258W, strain gsy2, active compounds read low 1.01 | S. cerevisiae deletion strains, locus YLR262C, strain YPT6 (second series), active compounds read low 1.02 | S. cerevisiae deletion strains, locus YLR262C, strain YPT6, active compounds read low 1.01 | S. cerevisiae deletion strains, locus YLR268W, strain sec22, active compounds read low 0.985 | S. cerevisiae deletion strains, locus YLR320W, strain mms22, active compounds read low 1.01 | S. cerevisiae deletion strains, locus YLR330W, strain CHS5, active compounds read low 0.999 | S. cerevisiae deletion strains, locus YLR342W, strain FKS1 (second series), active compounds read low 1.04 | S. cerevisiae deletion strains, locus YLR342W, strain FKS1, active compounds read low 1.02 | S. cerevisiae deletion strains, locus YLR357W, strain rsc2, active compounds read low 1.03 | S. cerevisiae deletion strains, locus YLR370C, strain arc18, active compounds read low 1.03 | S. cerevisiae deletion strains, locus YLR371W, strain rom2, active compounds read low 0.976 | S. cerevisiae deletion strains, locus YLR384C, strain iki3, active compounds read low 1.01 | S. cerevisiae deletion strains, locus YLR418C, strain cdc73, active compounds read low 1.02 | S. cerevisiae deletion strains, locus YML016C, strain PPZ1, active compounds read low 1.01 | S. cerevisiae deletion strains, locus YML032C, strain rad52, active compounds read low 0.978 | S. cerevisiae deletion strains, locus YML120C, strain ndi1, active compounds read low 1.02 | S. cerevisiae deletion strains, locus YML124C, strain tub3, active compounds read low 0.988 | S. cerevisiae deletion strains, locus YMR058W, strain fet3, active compounds read low 1.02 | S. cerevisiae deletion strains, locus YMR078C, strain ctf18, active compounds read low 0.988 | S. cerevisiae deletion strains, locus YMR125W, strain sto1, active compounds read low 1.02 | S. cerevisiae deletion strains, locus YMR129W, active compounds read low 1 | S. cerevisiae deletion strains, locus YMR205C, strain PFK2, active compounds read low 1.04 | S. cerevisiae deletion strains, locus YMR223W, strain ubp8, active compounds read low 1.02 | S. cerevisiae deletion strains, locus YMR231W, strain pep5, active compounds read low 1 | S. cerevisiae deletion strains, locus YMR263W, strain SAP30, active compounds read low 0.976 | S. cerevisiae deletion strains, locus YMR307W, strain GAS1, active compounds read low 1.06 | S. cerevisiae deletion strains, locus YNL067W, strain RPL9B, active compounds read low 0.985 | S. cerevisiae deletion strains, locus YNL071W, strain lat1, active compounds read low 1.01 | S. cerevisiae deletion strains, locus YNL128W, strain TEP1, active compounds read low 0.987 | S. cerevisiae deletion strains, locus YNL153C, strain GIM3, active compounds read low 0.995 | S. cerevisiae deletion strains, locus YNL183C, strain NPR1, active compounds read low 0.942 | S. cerevisiae deletion strains, locus YNL209W, strain ssb2, active compounds read low 1 | S. cerevisiae deletion strains, locus YNL233W, strain BNI4, active compounds read low 1.01 | S. cerevisiae deletion strains, locus YNL248C, strain rpa49, active compounds read low 1 | S. cerevisiae deletion strains, locus YNL250W, strain rad50, active compounds read low 0.96 | S. cerevisiae deletion strains, locus YNL271C, strain bni1, active compounds read low 0.953 | S. cerevisiae deletion strains, locus YNL298W, strain CLA4, active compounds read low 0.994 | S. cerevisiae deletion strains, locus YNL307C, strain MCK1, active compounds read low 0.989 | S. cerevisiae deletion strains, locus YNL322C, strain KRE1 (second series), active compounds read low 1.02 | S. cerevisiae deletion strains, locus YNL322C, strain KRE1, active compounds read low 0.987 | S. cerevisiae deletion strains, locus YNR049C, strain mso1, active compounds read low 1.02 | S. cerevisiae deletion strains, locus YNR052C, strain pop2, active compounds read low 0.986 | S. cerevisiae deletion strains, locus YOL006C, strain TOP1, active compounds read low 1 | S. cerevisiae deletion strains, locus YOL012C, strain htz1 1.43 | S. cerevisiae deletion strains, locus YOL147C, strain pex11, active compounds read low 0.978 | S. cerevisiae deletion strains, locus YOR001W, strain rrp6, active compounds read low 1.04 | S. cerevisiae deletion strains, locus YOR061W, strain CKA2, active compounds read low 0.996 | S. cerevisiae deletion strains, locus YOR069W, strain VPS5, active compounds read low 1 | S. cerevisiae deletion strains, locus YOR070C, strain gyp1, active compounds read low 0.999 | S. cerevisiae deletion strains, locus YOR080W, strain dia2, active compounds read low 1.02 | S. cerevisiae deletion strains, locus YOR083W, strain WHI5, active compounds read low 1.01 | S. cerevisiae deletion strains, locus YOR106W, strain vam3, active compounds read low 1.05 | S. cerevisiae deletion strains, locus YOR136W, strain idh2, active compounds read low 0.997 | S. cerevisiae deletion strains, locus YOR144C, strain elg1, active compounds read low 0.98 | S. cerevisiae deletion strains, locus YOR184W, strain ser1, active compounds read low 1 | S. cerevisiae deletion strains, locus YOR231W, strain MKK1, active compounds read low 0.959 | S. cerevisiae deletion strains, locus YOR265W, strain rbl2, active compounds read low 1 | S. cerevisiae deletion strains, locus YOR270C, strain vph1, active compounds read low 1.02 | S. cerevisiae deletion strains, locus YOR290C, strain snf2, active compounds read low 0.985 | S. cerevisiae deletion strains, locus YOR316C, strain cot1, active compounds read low 0.991 | S. cerevisiae deletion strains, locus YPL051W, strain arl3, active compounds read low 1.02 | S. cerevisiae deletion strains, locus YPL055C, strain LGE1, active compounds read low 1.04 | S. cerevisiae deletion strains, locus YPL078C, strain atp4, active compounds read low 1.04 | S. cerevisiae deletion strains, locus YPL106C, strain sse1, active compounds read low 1.02 | S. cerevisiae deletion strains, locus YPL240C, strain hsp82, active compounds read low 1.01 | S. cerevisiae deletion strains, locus YPL241C, strain CIN2, active compounds read low 0.992 | S. cerevisiae deletion strains, locus YPL256C, strain CLN2, active compounds read low 0.974 | S. cerevisiae deletion strains, locus YPR119W, strain clb2, active compounds read low 0.988 | S. cerevisiae deletion strains, locus YPR141C, strain kar3, active compounds read low 0.965 | S. cerevisiae deletion strains, locus YPR163C, strain tif3, active compounds read low 0.982 | S. cerevisiae deletion strains, locus YPR167C, strain met16, active compounds read low 0.973 | S. cerevisiae deletion strains, strain wtn01, active compounds read low 0.989 | S. cerevisiae strains, strain wild type, active compounds read low 0.999
